Many of the other results were omitted from the sample, so hits are more common in it than they were.
RMI-FANCM inh: blocks RMI1/RMI2 complex binding to FANCM MM2 peptide; 70,000 compounds, 0.58% hits; AID 1159607; FP signal (polarization) at 33 µM; Fluorescence polarization, RMI core complex with F-MM2 peptide; active compounds read low; in the data active = FP signal below about 40
Of the large screens only hits and unclear results are named; the others gave an inactive call.

CCCN1CCCc2cc(CCNS(=O)(=O)c3ccc(Br)cc3)ccc21	none
CS(=O)(=O)Nc1ccc(C2=NN(S(=O)(=O)c3ccccc3)C(c3cccc([N+](=O)[O-])c3)C2)cc1 (stereo not given)	none
Cc1cccc(NC(=O)Nc2nc(C(=O)NCc3ccc4c(c3)OCO4)cs2)c1	none
COC(=O)c1ccc2c(c1)C(=O)/C(=C/c1ccccc1F)O2	RMI-FANCM inh 14
COC(=O)c1ccc2nsnc2c1	none
C=CCN1C(=O)C(C)(C)COc2cc(NC(=O)c3ccc(F)cc3)ccc21	none
CN(C)c1ccc(/C=C/C#N)cc1	none
COCCN1CCCc2ccc(NS(=O)(=O)c3ccc(C(C)(C)C)cc3)cc21	none
Nc1nc(SCc2c(F)cccc2Cl)[nH]c(=O)c1NC(=O)c1ccc(Br)o1	none
Cc1ccc2nc(C)c(NC(=O)Cc3cccs3)c(=O)n2c1	RMI-FANCM inh 28
CC(C)N1CCc2c(sc(NC(=O)c3ccnn3C)c2-c2nc3ccccc3s2)C1	RMI-FANCM inh -7
O=C(O)/C=C\C(=O)Nc1ccccc1OC(F)(F)F	none
CCOC(=O)Cn1c(-c2nnc(CC)o2)cc2ccccc21	none
N#Cc1c(-c2ccco2)c2c([nH]c1=O)-c1ccccc1OC2	RMI-FANCM inh -3
N#Cc1c(SCC(=O)Nc2ccccc2)nc2c(c1-c1ccc(OCc3ccccc3)cc1)CCCC2	none
CCCN1CCCc2cc(CCNS(=O)(=O)c3cccc(F)c3)ccc21	RMI-FANCM inh 17
COc1ccc(S(=O)(=O)N2CCN(c3ccc4nnc(C5CC5)n4n3)CC2)cc1OC	none
O=[N+]([O-])c1ccc(SCCOS(=O)(=O)c2cccc(C(F)(F)F)c2)c2nonc12	none
O=C(O)CCN1C(=O)/C(=C\c2cccnc2)SC1=S	none
O=C(NNc1nc2cc3c(cc2s1)OCCO3)c1ccc(S(=O)(=O)N2CCCCC2)cc1	none
CCn1c(/C=N\Nc2nc3ccccc3s2)nc2ccccc21	none
Cc1ccc(NC(=S)NNC(=O)Cc2nc(-c3ccccc3)sc2C)cc1	none
Cc1cc2cc(CNC(=O)c3ccccc3F)ccc2n1C	none
O=C(Cc1cccs1)Nc1nc2ccc(F)cc2s1	none
Cc1ccc2nc(C)c(NC(=O)Cc3ccccc3)c(=O)n2c1	none
O=C(Nc1ccccc1[N+](=O)[O-])C1CCCN(c2ccc(-c3ccccc3)nn2)C1 (stereo not given)	none
CCCN1CCCc2cc(CCNC(=O)C(=O)NCC(C)C)ccc21	none
Cc1ccc(-c2cc3c(=O)n(CC(=O)N4CCCc5ccccc54)ncn3n2)cc1C	none
CC(C)(C)c1ccc(C(=O)Nc2ccc3c(c2)CN(C(=O)c2ccco2)CC3)cc1	none
CCOC(=O)c1c(NC(=O)c2ccc3ncsc3c2)sc2c1CCN(C(=O)OCC)C2	RMI-FANCM inh -5
COc1ccc(-c2csc(NC(=O)/C=C/c3ccc([N+](=O)[O-])cc3)n2)cc1OC	none
COc1cccc(C(=O)NCC(c2ccsc2)N2CCN(C)CC2)c1OC (stereo not given)	none
CCOc1ccc(-n2ccn(CC(N)=O)c(=O)c2=O)cc1	none
O=C(CCC1=NS(=O)(=O)c2ccccc2N1)NC1CCCC1	none
CN(C)C(CNS(=O)(=O)CCc1ccccc1)c1cccc2ccccc12 (stereo not given)	none
COc1ccc(/C=N\N=C2\NC(=O)C(CC(=O)Nc3sc4c(c3C#N)CCCC4)S2)cc1 (stereo not given)	none
CCCN1CCCc2cc(CCNC(=O)C(C)(C)C)ccc21	RMI-FANCM inh 16
Cc1ccc(NC(=S)NC(C)(C)C)c([N+](=O)[O-])c1	none
CCCN1CCCc2cc(CCNC(=O)Cc3ccc(F)cc3)ccc21	RMI-FANCM inh 28
O=C(Cn1c(-c2cccnc2)nc2ccccc21)N1CCCCCC1	none
CC(C)CC(=O)Nc1ccc2c(c1)OCC(C)(C)C(=O)N2	none
Cc1c(C)c2c(c(C)c1O)CC[C@@](C)(CCC[C@H](C)CCC[C@H](C)CCCC(C)C)O2	none
O=C(Nc1csc(-c2ccc(Oc3ccc(-c4nc(NC(=O)c5cc(Cl)sc5Cl)cs4)cc3)cc2)n1)c1cc(Cl)sc1Cl	none
Cc1cccc(NC(=O)NCC(c2cccc3ccccc23)N(C)C)c1 (stereo not given)	none
COC(=O)c1c(NC(=O)CC2S/C(=N\N=C/c3ccc([N+](=O)[O-])cc3)NC2=O)sc2c1CCCC2 (stereo not given)	RMI-FANCM inh 14
CC(C)c1nnc(C2CCN(C(=O)Nc3ccc(C(C)(C)C)cc3)CC2)o1	none
COc1ccc(Cn2c(=O)c3nccnc3n(CC(=O)Nc3cc(C)ccc3OC)c2=O)cc1	none
O=C(Nc1nc(-c2ccc3c(c2)OCCO3)cs1)c1ccc2ncsc2c1	none
COc1cc2ccccc2cc1C(=O)Nc1ccc(S(=O)(=O)Nc2nccc(C)n2)cc1	none
CCS(=O)(=O)Nc1ccc(C2=NN(S(=O)(=O)c3ccccc3)C(c3cccs3)C2)cc1 (stereo not given)	none
COc1ccc(CCC(=O)NCCSc2ncc(-c3ccc(OC)cc3)[nH]2)cc1	none
CC(CCC(=O)N/N=C/c1c[nH]c2ccccc12)C1CCC2C3C(O)CC4CC(O)CCC4(C)C3CCC12C (stereo not given)	RMI-FANCM inh 21
O=C(N/N=C\c1cc(Cl)cc(Cl)c1O)c1ccncc1	none
COc1cccc(/C=N\NC(=O)c2cc(-c3ccc(Br)s3)[nH]n2)c1O	none
O=C(CCSc1ccc(Cl)cc1)N1CCC(c2nc3ccccc3s2)CC1	none
CC(c1ccccc1)N1C(=O)/C(=C\c2cccnc2)SC1=S (stereo not given)	RMI-FANCM inh 26
COC(=O)c1ccccc1NS(=O)(=O)c1cc(S(=O)(=O)Nc2ccccc2C(=O)OC)c2cccc3c2c1NC3=O	RMI-FANCM inh 30
